PubChem BioAssay AID1347087 (National Center for Advancing Translational Sciences (NCATS), 2019)
Values joined by “and” are separate entries in the source; they are usually repeats but may differ in a detail not shown here. Identical values can stand only once. Records with an inconclusive call do not appear. Active and inactive are the calls of the source. Calls follow the shape of the full dose curve.

Assay: qHTS for Inhibitors of the Functional Ribonucleoprotein Complex (vRNP) of Lassa (LASV) Arenavirus: LASV Confirmatory Screen - GLuc reporter signal
Conditions: LASV minigenome vRNP, Gaussia luciferase reporter; series mostly up to 53.9 µM

SMILES	Potency	activity, negative = inhibition
Cn1cc(-c2ccncc2)c(-c2ccc(OCc3ccc4ccccc4n3)cc2)n1	24.3 µM (active)	–
CCC1OC2(C)C(O)C(/C=C/C=C/C=C/c3oc(=O)cc(OC)c3C)OC1(C)C2OC(C)=O (stereo not given)	0.137 µM (active)	–
Fc1ccc(CNc2ncnc3ccc(F)cc23)cc1	6.85 µM (active)	–
CCn1c(-c2nonc2N)nc2cnc(Oc3cccc(NC(=O)c4ccc(OCCN5CCOCC5)cc4)c3)cc21	2.73 µM (active)	–
CC(C)=CCC/C(C)=C/CC/C(C)=C/CC[C@]1(C)CCc2c(C)c(O)c(C)c(C)c2O1	–	-9.56% [at 6 µM] (inactive)
O=C1Cc2cc(CCN3CCN(c4nsc5ccccc45)CC3)c(Cl)cc2N1	2.17 µM (active) and 3.43 µM (active)	–
N#CC(=C(\N)Sc1ccccc1N)/C(C#N)=C(/N)Sc1ccccc1N	0.0685 µM (active)	–
S=C(NCc1ccc2c(c1)OCO2)N1CCN(c2ncnc3c2oc2ccccc23)CC1	1.77 µM (active)	–
CCCCCN=C(N)N/N=C/c1c[nH]c2ccc(OC)cc12	8.63 µM (active)	–
CCC(C)c1nccnc1OC (stereo not given)	inactive	–
CCCCC/C(C=O)=C\c1ccccc1	inactive	–
COc1ccc(Cc2nccc3cc(OC)c(OC)cc23)cc1OC	3.06 µM (active) and 3.85 µM (active)	–
Cc1cc(N)c2ccccc2[n+]1CCCCCCCCCC[n+]1c(C)cc(N)c2ccccc21	1.37 µM (active)	–
C=C(C)[C@H]1Cc2c(ccc3c2O[C@@H]2COc4cc(OC)c(OC)cc4[C@@H]2C3=O)O1	0.0306 µM (active)	–
FC(F)(F)c1ccc(C=Cc2nc(COc3ccc(CCCCn4ccnn4)cc3)co2)cc1	0.0153 µM (active)	–
COc1cccc(-c2ccc(NC(=O)C3=C(C(=O)O)CCC3)c(F)c2)c1	6.85 µM (active)	–
Cc1cc2c(C(C)C)c(O)c(O)c(C=O)c2c(O)c1-c1c(C)cc2c(C(C)C)c(O)c(O)c(C=O)c2c1O	9.68 µM (active)	–
CC[C@@H](C(=O)O)[C@@H]1O[C@@H]([C@@H](C)[C@H](O)[C@H](C)C(=O)[C@H](CC)[C@H]2O[C@]3(C=C[C@@H](O)[C@]4(CC[C@@](C)([C@H]5CC[C@](O)(CC)[C@H](C)O5)O4)O3)[C@H](C)C[C@@H]2C)[C@@H](C)C[C@@H]1C	0.157 µM (active)	–
CO/C=C(/C(=O)OC)c1ccccc1Oc1cc(Oc2ccccc2C#N)ncn1	6.27 µM (active)	–
Clc1nccc2c1ccc1ccccc12	inactive	–
CC(O)(P(=O)(O)O)P(=O)(O)O	inactive	–
Cc1ncc([N+](=O)[O-])n1CC(C)O (stereo not given)	inactive	–
CNCCCC1c2ccccc2C=Cc2ccccc21	30.6 µM (active)	–
O=C1c2ccccc2-n2c1nc1ccccc1c2=O	2.43 µM (active)	–
C=C(C)C1Cc2c(ccc3c2OC2COc4cc(OC)c(OC)cc4C2C3=O)O1 (stereo not given)	0.0217 µM (active)	–
